Results filed as inconclusive are left out. Calls of active or inactive are those of the source. The call rests on the fitted dose curve; in most records, active means well fitted inhibition curve with a large enough effect; inconclusive means small, poorly fitted or top-dose-only effect; inactive means flat fitted curve, though single readings scatter.
Target: Phospholipid hydroperoxide glutathione peroxidase GPX4 (Homo sapiens) (UniProt P36969)
Experiment: Primary qHTS Assay for Inhibitors of Recombinant Selenoprotein Glutathione Peroxidase 4 (GPX4) (AID 1845192); further: nearly all actives have a fitted effect of over 65% in size
Conditions: recombinant GPX4, GR-coupled NADPH fluorescence, 15 min; series mostly up to 27.8 µM; activity change, negative = inhibition: at the top concentration
Excerpt: Assay Provider: Elias S.J. Arner MD PhD.
Department of Medical Biochemistry and Biophysics
Karolinska Institutet, Solna, Stockholm, Sweden
Selenoprotein glutathione peroxidases (GPX), like the ubiquitously expressed GPX1 and the ferroptosis modulator GPX4, enact their antioxidant activities by reducing hydroperoxides using glutathione. […] GPX1 and GPX4 inhibitors have thus shown promise as anti-cancer agents. Existing inhibitors are often promiscuous, or modulate GPX activity only indirectly, so novel direct inhibitors identified through screening against GPX1 and GPX4 could be valuable. Here, we developed optimized glutathione reductase (GR)-coupled GPX assays for the biochemical high-throughput screen (HTS) of almost 12,000 compounds with known mechanisms of action. Initial hits were triaged using a GR counter-screen, assessed for isoform specificity using a separate GPX2 assay, and were assessed for general selenocysteine-targeting activity using a thioredoxin reductase (TXNRD1) assay. With this suite of assays, we identified novel GPX1/GPX2- and GPX4-specific inhibitors and can here present a validated pipeline for future discovery research for selenoprotein-targeting agents.
SEQUENCE No. (e.g., 1, 2, 3, etc.); […] (e.g., Cells, Incubation, Reagent, etc.); VALUE; DESCRIPTION.
1; Reagent 1; 3 uL; 333.33 nM GPx4 enzyme or no enzyme control in 1536-well, black, solid Greiner assay plate.
2; Compound; 25 nL; Kalypsis pin tool (Wako USA) equipped with a 1536-well pin head.
3; Incubation; 30 min; room temperature.
4; Reagent 2; 1 uL; 500 nM GR, 5 mM GSH, 2.5 mM NADPH solution
5; Reagent 3; 1 uL; 2.5 mM CHP in 50% EtOH.
6; Detection; Fluorescence; ViewLux microplate reader, excitation 340 nm and emission 450 nm.
7; Incubation; 15 min; room temperature.
8; Detection; Fluorescence; ViewLux microplate reader, excitation 340 nm and emission 450 nm.
NOTES (numbers refer to Sequence numbers above)
1. 3 µL of 333.33 nM GPX4 and 0.016% BSA in assay buffer (50 mM Tris-HCl, 2 mM EDTA (pH 7.5), 150 mM NaCl) was added to columns 3-48 of 1536-well plates using a BioRAPTR Flying Reagent Dispenser (Let's Go Robotics (LGR), Carlsbad, CA). A no-enzyme control (0.01% BSA in TES assay buffer) was added to columns 1-2.
2. 25 nL, library and DMSO controls were added to each well with a pin tool (Kalypsys).
3. The assay plates were incubated for 30 minutes at room temperature.
4. 1 µL of master mix (500 nM glutathione reductase (GR), 5 mM reduced glutathione (GSH), 2.5 mM NADPH in assay buffer) was added.
5. 1 µL of cumene hydroperoxide (CHP) ([2.5 mM] in 50% EtOH) was then added within 5 minutes to initiate the reaction. Final concentrations were: 200 nM GPX4, 1 mM GSH, 0.5 mM CHP, 0.5 mM NADPH, 100 nM GR, 0.01% BSA.
6. Initial fluorescence readout (t=0) at 340/450 nm was measured using a ViewLux multimodal detector (PerkinElmer, Waltham, MA).
8. Endpoint fluorescence readout (t=15) at 340/450 nm was measured 15 min after room temperature incubation.
On the % scale 0 is the no-effect control and ±100 the full control effect.

Chain of Phospholipid hydroperoxide glutathione peroxidase GPX4 (Homo sapiens) (P36969 whole entry, looked up): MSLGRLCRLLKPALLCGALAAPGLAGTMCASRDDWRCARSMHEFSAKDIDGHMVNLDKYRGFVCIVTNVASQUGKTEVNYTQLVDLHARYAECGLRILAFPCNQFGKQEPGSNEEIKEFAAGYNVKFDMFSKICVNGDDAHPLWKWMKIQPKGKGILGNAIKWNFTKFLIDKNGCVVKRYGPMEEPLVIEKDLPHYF

| Compound | activity change, negative = inhibition | outcome | Potency |
| --- | --- | --- | --- |
| C=C(C(=O)O)[C@@H]1CC[C@@]2(C)CCC[C@@](C)(O)[C@@H]2C1 | -10.1% [at 50 µM] (inactive) | – | – |
| CC1=CC(=O)[C@]2(O[C@@H]3O[C@@H](C)[C@H](O)[C@@H](O)[C@H]3O)C=CO[C@@H](O[C@@H]3O[C@H](CO)[C@@H](O)[C@H](O)[C@H]3O)[C@H]12 | 3.15% (inactive) | – | – |
| COc1c(C)c(OCC(O)C(C)(C)O)cc2c1CNC2=O (stereo not given) | -8.8% [at 50 µM] (inactive) | – | – |
| CC/C=C\C(O)C(O)C1=C(C)C(=O)C2(O1)C(=O)NC(OC)(C(=O)c1ccccc1)C2O (stereo not given) | -13% (inactive) | – | – |
| COC(=O)C1=CO[C@@H](O[C@@H]2O[C@H](CO[C@@H]3O[C@H](CO)[C@@H](O)[C@H](O)[C@H]3O)[C@@H](O)[C@H](O)[C@H]2O)[C@@H]2C(CO)=CC[C@H]12 | – | inactive | – |
| CC(=O)NC(C(=O)OC1CCC(C)(C)C2CC=C3C(=O)OCC3C12C)C(C)C (stereo not given) | – | inactive | – |
| CC1(C)OC(=O)CC(O)C2(C)C1CC(=O)C1(C)C2C(O)CC2(C)C(c3ccoc3)OC(=O)C3OC321 (stereo not given) | -10.9% (inactive) | – | – |
| C=CC(C)(O)CC/C=C(\C)C(=O)O[C@@H]1[C@@H](O)[C@H](OC(C)(C=C)CC/C=C(\C)C(=O)O[C@@H]2O[C@H](CO)[C@@H](O)[C@H](O)[C@H]2O)O[C@H](CO)[C@H]1OC(=O)/C(C)=C/CCC(C)(O)C=C (stereo not given in full) | -6.47% [at 15.3 µM] (inactive) | – | – |
| CC1(C)CC[C@]2(C(=O)O)CC[C@]3(C)C(=CCC4[C@@]5(C)C[C@@H](O)[C@H](O)[C@@](C)(CO)C5CC[C@]43C)C2C1 (stereo not given in full) | -12.6% (inactive) | – | – |
| CCC12CCCN3CCc4c(n(c5ccccc45)C(O)C1)C32 (stereo not given) | -12.1% [at 50 µM] (inactive) | – | – |
| C[C@@H]1O[C@@H](O[C@H]2[C@@H]3C=CO[C@@H](O[C@@H]4O[C@H](CO)[C@@H](O)[C@H](O)[C@H]4O)[C@@H]3[C@@]3(CO)O[C@@H]23)[C@H](O)[C@H](O)[C@H]1OC(=O)/C=C/c1ccc(O)cc1 | 0.538% [at 15.3 µM] (inactive) | – | – |
| COc1cc(O)cc(O[C@@H]2O[C@H](CO)[C@@H](O[C@@H]3OC[C@](O)(CO)[C@H]3O)[C@H](O)[C@H]2O)c1OC | 4.06% (inactive) | – | – |
| CC(=O)/C=C/C1(O)C(C)=CC(=O)CC1(C)C (stereo not given) | -0.043% [at 50 µM] (inactive) | – | – |
| CC(=O)OCC1OC(OC2COC(OC3COC(OC4C(OC5C(CO)OC(OC6CCC7(C)C(CCC8(C)C7CC=C7C9CC(C)(C)CCC9(C(=O)OC9OC(CO)C(O)C(O)C9OC9OCC(OC%10OCC(O)(CO)C%10O)C(O)C9O)C(O)CC78C)C6(C)C)C(O)C5O)OCC(O)C4O)C(O)C3O)C(O)C2O)C(OC(=O)/C=C/c2ccccc2)C(O)C1OC(C)=O (stereo not given) | 0.258% [at 9.73 µM] (inactive) | – | – |
| C[C@H]1CC[C@@]2(OC1)O[C@H]1CC3C4CC[C@H]5C[C@@H](O)CC[C@]5(C)C4CC(=O)[C@]3(C)[C@H]1[C@@H]2C (stereo not given in full) | -7.56% (inactive) | – | – |
| CC(C)=C1C[C@@]2(C)C(=CC1=O)CC[C@@H](O)[C@@H]2C | 0.764% [at 50 µM] (inactive) | – | – |
| O=C(OCc1ccccc1O[C@@H]1O[C@H](CO)[C@@H](O)[C@H](O)[C@H]1O)C1(O)C=CCCC1O (stereo not given in full) | 1.15% (inactive) | – | – |
| CCC(C)C(=O)OC[C@H]1O[C@H](O[C@H]2O[C@H](CO)[C@@H](O)[C@H](O)[C@H]2O)[C@H](O)[C@@H](O)[C@@H]1O (stereo not given in full) | – | inactive | – |
| C/C=C/C=C/C1=C2C(=O)C3(C)C4C(C(=O)CC(O)/C=C/C)=C(O1)C1(C)C2C2(C)OC1(O)C4(C)OC23O (stereo not given) | -6.71% (inactive) | – | – |
| COc1ccc(CCC(=O)c2c(O)cc(O[C@@H]3O[C@H](CO)[C@@H](O)[C@H](O)[C@H]3O[C@@H]3O[C@@H](C)[C@H](O)[C@@H](O)[C@H]3O)cc2O)cc1O | -16.1% [at 50 µM] (inactive) | – | – |

| Compound | activity change, negative = inhibition | outcome | Potency |
| --- | --- | --- | --- |
| CC1(C)CC[C@]2(C(=O)O[C@@H]3O[C@H](CO)[C@@H](O)[C@H](O)[C@H]3O)CC[C@]3(C)C(=CCC4[C@@]5(C)C[C@H](O)[C@H](O[C@@H]6OC[C@@H](O)[C@H](O)[C@H]6O)[C@@](C)(CO)C5CC[C@]43C)C2C1 (stereo not given in full) | -4.3% [at 15.3 µM] (inactive) | – | – |
| C/C=C(/C)C(=O)OC1CC(C)(C)CC2C3=CCC4C5(C)CCC(OC6OC(C)C(OC7OC(C(=O)O)C(O)C(OC8OC(CO)C(O)C(O)C8OC8OC(CO)C(O)C(O)C8O)C7O)C(O)C6O)C(C)(C)C5CCC4(C)C3(C)C(OC(=O)/C=C/C=C/C=C/CCC)C(OC(C)=O)C12CO (stereo not given) | -21.4% [at 9.73 µM] (inactive) | – | – |
| CCCCS(=O)(=O)NC(Cc1ccc(OCCCCC2CCNCC2)cc1)C(=O)O (stereo not given) | -4.06% [at 50 µM] (inactive) | – | – |
| CC1CCC23COC(=O)C2=CC(O)CC3C1(C)CCc1ccoc1 (stereo not given) | -4.58% (inactive) | – | – |
| COC(=O)C1=COC(OC2OC(CO)C(O)C(O)C2O)C2C(C)CC(=O)C12O (stereo not given) | 1.85% (inactive) | – | – |
| CC1(C)CC[C@]2(C(=O)O)CC[C@]3(C)C(=CCC4[C@@]5(C)CC[C@H](O[C@@H]6O[C@H](C(=O)O)[C@@H](O)[C@H](O[C@@H]7O[C@H](CO)[C@H](O)[C@H](O)[C@H]7O)[C@H]6O[C@@H]6O[C@H](CO)[C@@H](O)[C@H](O)[C@H]6O)C(C)(C)C5CC[C@]43C)[C@@H]2C1 (stereo not given in full) | -30.4% [at 9.73 µM] (inactive) | – | – |
| NC[C@@H]1O[C@@H](O[C@@H]2[C@@H](O[C@@H]3O[C@H](CO)[C@@H](O)[C@H]3O)[C@H](O)[C@@H](N)C[C@H]2N)[C@@H](N)[C@H](O)[C@H]1O | – | inactive [at 9.73 µM] | – |
| COCCN1CCC(C(=O)NO)(S(=O)(=O)c2ccc(Oc3ccc(OC(F)(F)F)cc3)cc2)CC1 | -7.24% [at 50 µM] (inactive) | – | – |
| CC(C)=CC[C@H]1O[C@]2(O)C([C@H]3CCC4[C@@]5(C)CC[C@H](O[C@@H]6O[C@H](CO)[C@H](O)[C@H](O[C@@H]7O[C@H](CO)[C@@H](O)[C@H](O)[C@H]7O)[C@H]6O[C@@H]6O[C@@H](C)[C@H](O)[C@@H](O)[C@H]6O)C(C)(C)C5CC[C@@]4(C)[C@]3(C)[C@H]2O)[C@@]1(C)O (stereo not given in full) | – | inactive [at 15.3 µM] | – |
| C/C=C(\C)C(=O)OCC1OC(OCC2OC(OC3(CO)OC(CO)C(O)C3O)C(O)C(O)C2O)C(O)C(O)C1O (stereo not given) | -3.89% [at 15.3 µM] (inactive) | – | – |
| c1ccc2c(Nc3nnc(-c4ccncc4)s3)cccc2c1 | -14.6% [at 50 µM] (inactive) | – | – |
| Cn1cc(-c2c[nH]c3ncnc(N4CCOCC4)c23)cn1 | – | – | inactive |
| COC(=O)C1=COC(OC2OC(CO)C(O)C(O)C2O)C2C(C)C(OC(=O)/C=C/c3ccc(O)cc3)C(O)C12 (stereo not given) | 0.183% (inactive) | – | – |
| COC(=O)[C@]1(C)CCC[C@@]2(C)[C@@H]3CC[C@@H]4C[C@@]3(CC[C@@H]21)C[C@H]4C(=O)O | 4.77% (inactive) | – | – |
| OC[C@H]1O[C@@H](OCCc2ccccc2)[C@H](O[C@@H]2OC[C@@H](O)[C@H](O)[C@H]2O)[C@@H](O)[C@@H]1O | -2.79% (inactive) | – | – |
| C=C(C)[C@H]1CC[C@]2(C(=O)O)CC[C@]3(C)C(CCC4[C@@]5(C)CCC(=O)C(C)(C)C5CC[C@]43C)C12 (stereo not given in full) | -20.3% (inactive) | – | – |
| Cc1nc2ccccc2c(-c2ccc3c4c(ccnc24)CCO3)c1[C@H](OC(C)(C)C)C(=O)O | -1.3% [at 50 µM] (inactive) | – | – |
| C[C@@H]1[C@H]2[C@H](O[C@@H]3O[C@H](CO)[C@@H](O)[C@H](O)[C@H]3O)OC=C(C(=O)O)[C@H]2C[C@@H]1OC(=O)/C=C/c1ccc(O)cc1 | – | inactive | – |
| COC(=O)c1ccccc1O[C@@H]1O[C@H](CO[C@@H]2OC[C@@H](O)[C@H](O)[C@H]2O)[C@@H](O)[C@H](O)[C@H]1O | – | inactive | – |
| CC[C@H]1OC(=O)[C@H](C)C(=O)[C@H](C)[C@@H](OC2O[C@H](C)C[C@H](N(C)C)[C@H]2O)[C@@H](C)C[C@@H](C)C(=O)/C=C/[C@]1(C)O (stereo not given in full) | -9.99% (inactive) | – | – |
